Test results published in PubChem BioAssay AID1345085 (National Center for Advancing Translational Sciences (NCATS), 2018).
Records with an inconclusive call do not appear. A number with no mark means an inactive call. Activity calls are given as the source filed them. The call rests on the fitted dose curve; in most records, active means well fitted cell-killing curve with a large enough effect; inconclusive means small, poorly fitted or top-dose-only effect, or effect the other way; inactive means no such curve, though single readings can be large or run the other way. *1 amine or outer side, *2 acyl side, *3 side chain or, on linkers, in order; H or OH if unused. Where a SMILES comes first, the peptide text is derived from it. Bridges are numbered along the chain shown (N, C = ends). Roman numbers before positions name the chains, in order. [ ]: non-standard residue; d: D form. Actinocin(9to1) = Cc1c2oc3c(C)ccc(C(=O)[*:1])c3nc-2c(C(=O)[*:2])c(N)c1=O; NMeV = CN[C@H](C(=O)O)C(C)C; Sar = CNCC(=O)O
Further: nearly all actives have a fitted effect of over 55% in size.
On the % scale 0 is the no-effect control and ±100 the full control effect; potency means the concentration at half of the fitted maximal effect.

What follows are compounds tested on C33A (assay: Confirmatory qHTS for gynecologic anti-cancer compounds from libraries of approved drugs and bioactive compounds). Conditions: gynecologic cancer cell panel viability, ATPlite luminescence, 48 h; series mostly up to 57.6 µM; activity change, negative = viability loss: at the top concentration.
In short: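 ATPlite luminescence read-out of cell viability; IC50 from 11-point 1:3 titrations, 57.5 uM to 0.977 nM, 48 h compound exposure at 37 C, 5% CO2. Cells seeded at 1,000/well 16 h before dosing.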
For O=C(NCC(O)CO)c1ccncc1Nc1ccc(I)cc1F (stereo not drawn), the “activity change, negative = viability loss” value was -24%. In the case of CCCCc1nc2cc(/C=C/C(=O)NO)ccc2n1CCN(CC)CC, the Potency is reported as 1.53 µM (active). Cc1c2oc3c(C)ccc(C(=O)N[C@@H]4C(=O)N[C@H](C(C)C)C(=O)N5CCC[C@H]5C(=O)N(C)CC(=O)N(C)[C@@H](C(C)C)C(=O)O[C@@H]4C)c3nc-2c(C(=O)N[C@@H]2C(=O)N[C@H](C(C)C)C(=O)N3CCC[C@H]3C(=O)N(C)CC(=O)N(C)[C@@H](C(C)C)C(=O)O[C@@H]2C)c(N)c1=O (I: T[dV]P[Sar][NMeV] / II: T[dV]P[Sar][NMeV]; ester I:1-I:C, II:1-II:C; linker I:N-II:N via Actinocin(9to1)) was tested, and the Potency was 0.385 µM (active). With Cc1csc(NC(=O)c2sc3nc4c(c(C(F)(F)F)c3c2N)CCC4)n1 the Potency was 1.93 µM (active). In the case of COc1ccc(OC)c(-c2nnc3ccc(-c4ccc(OC)c(O[C@@H]5CCOC5)c4)nn23)c1, the “activity change, negative = viability loss” value is reported as -2.95%. In the case of CN(C)c1ccc2nc3ccc(=[N+](C)C)cc-3sc2c1, the Potency is reported as 21.7 µM (active). With NC1(c2ccc(-c3nc4ccn5c(=O)[nH]nc5c4cc3-c3ccccc3)cc2)CCC1 the “activity change, negative = viability loss” value was 11%. In the case of CC(=O)OC12COC1CC(O)C1(C)C(=O)C(O)C3=C(C)C(OC(=O)C(O)C(NC(=O)OC(C)(C)C)c4ccccc4)CC(O)(C(OC(=O)c4ccccc4)C21)C3(C)C (stereo not drawn), the “activity change, negative = viability loss” value is reported as -5.17%. For C=CC(=O)Nc1cccc(Oc2nc(Nc3ccc(N4CCN(C)CC4)cc3)ncc2Cl)c1, the Potency was 24.3 µM (active). For COc1cc2c(Oc3ccc(-c4cnc(Nc5ccc(F)cc5)n(C)c4=O)cc3F)ccnc2cc1OCCCN1CCOCC1, the “activity change, negative = viability loss” value was -4.7%. In the case of Cc1ccccc1C(OCCN(C)C)c1ccccc1 (stereo not drawn), the “activity change, negative = viability loss” value is reported as 0.202%. In the case of O=C(NOC[C@H](O)CO)c1ccc(F)c(F)c1Nc1ccc(I)cc1F, the “activity change, negative = viability loss” value is reported as -1.8%. In the case of Cc1ccc(C(=O)Nc2ccc(Oc3cc4cnn(C)c4cc3-c3cn[nH]c3)c(F)c2)c(=O)n1-c1ccc(F)cc1, the “activity change, negative = viability loss” value is reported as -14.4%. Cn1cnc2c(F)c(Nc3ccc(Br)cc3Cl)c(C(=O)NOCCO)cc21 was tested, and the “activity change, negative = viability loss” value was -14.7%. In the case of NC(=O)Nc1cc(-c2cccc(F)c2)sc1C(=O)NC1CCCNC1 (stereo not drawn), the Potency is reported as 0.485 µM (active). In the case of Cc1cnc(Nc2ccc(OCCN3CCCC3)cc2)nc1Nc1cccc(S(=O)(=O)NC(C)(C)C)c1, the “activity change, negative = viability loss” value is reported as -25.9%. In the case of Cc1ccn(-c2ccc(-c3ncco3)cc2)c(=O)c1-c1ccc2nc(N)ncc2c1, the “activity change, negative = viability loss” value is reported as -9.79%. C[C@]12CCC(=O)C=C1[C@@H]1C[C@@H]1[C@H]1[C@@H]3[C@@H]4C[C@@H]4[C@@]4(CCC(=O)O4)[C@@]3(C)CC[C@@H]12 was tested, and the “activity change, negative = viability loss” value was -12.5%.
